This assay in a line: inhibitors of HIV fusion peptide binding, primary screen, biochemical, uHTS, fluorescence dequenching (AID 1986). Conditions: cell-free peptide binding, 30 min, stronger effect = higher value.

Among all 290,000 compounds or so, about 890 (0.31%) were called active. Cut-off read from the data, not from the text of the source: active = inhibition mostly above about 52% (no sharp cut-off); inactive = mostly below about 76%. Only a selection was taken, and actives are over-represented in it overall.

For orientation: inhibition means the change of the read-out against control, counted positive when it falls.

Turning to `Cc1nc(C2COc3ccccc3O2)sc1C(=O)O` (centres undefined), the inhibition (at 20 µM) is 1.6% (inactive).
With `COC(=O)c1c(C(=O)NCc2ccccc2)ncn1CC(O)COc1ccccc1` (centres undefined), the inhibition (at 20 µM) was -0.4% (inactive).
On the same count and under the same terms, the same measure for `COc1cc(/C=N/NC(N)=O)cc([N+](=O)[O-])c1O`: -1.1% (inactive); for `O=C(NCC1CCCO1)C1CCN(C2CCN(Cc3ccco3)CC2)CC1` (centres undefined): 1.6% (inactive).
On to `CN(C)c1cccc2c(/C=N/O)ccc(N(C)C)c12`, for which the inhibition (at 20 µM) is -1.6% (inactive).
As to `CCOc1cc(/C=C2/C(=O)ON=C2C)ccc1O`, for the setting “at 20 µM”, the inhibition was 33.7% (inactive).
Same read-out and setting: the figure for `COc1ccc(OC)c(C(=O)c2c(C)oc3cc([N+](=O)[O-])c(O)c([N+](=O)[O-])c23)c1` is -0.7% (inactive); for `CC1C/C(=C/c2ccco2)C(=O)/C(=C/c2ccco2)C1` (centres undefined) it is 61.3% (active).
Take `O=C(/C=C/c1ccco1)c1ccc(NC(=O)C23CC4CC(CC(C4)C2)C3)cc1`: for the setting “at 20 µM”, the inhibition is 50.7% (active).
Still for that read-out and setting: the figure for `O=C(CSc1nc(O)cc(=O)[nH]1)N1c2ccccc2Sc2ccccc21` is 2.6% (inactive); for `CC(C)N1CC=C2C(C#N)=C(N)C(C#N)(C#N)C(c3ccccc3)C2C1` (centres undefined) it is 86.9% (active).
Still for that read-out and setting: the same measure for `O=C(NCCN1C(=O)S/C(=C\c2ccc(OC(F)F)cc2)C1=O)[C@@H]1CCCN1C(=O)c1cccs1`: 0.1% (inactive); for `COc1cc(/C=C2/C(=O)NN(c3cccc(C)c3)C2=O)cc([N+](=O)[O-])c1O`: 30.3% (inactive).
`COc1ccc(Cl)cc1N=Cc1c(O)c2ccccc2oc1=O`: the inhibition (at 20 µM) is 0.2% (inactive).
`COc1cc2c(cc1NC(=O)CSc1ccc(C)cc1)oc1ccccc12`: the inhibition (at 20 µM) was 0.2% (inactive).
Still for that read-out and setting: the same measure for `COc1cc(N2CCCC2)c(OC)cc1C=O`: -2.7% (inactive).
Consider `CN(C)N1C(N)=C(C#N)C(c2cccs2)C2=C1CC(C)(C)CC2=O` (centres undefined), for which the inhibition (at 20 µM) is -0.7% (inactive).
In the case of `O=C(O)c1ccc(/C=N/Nc2nnnn2-c2ccccc2)cc1`, where the note is “at 20 µM”, the inhibition was 2.1% (inactive).
Turning to `N#Cc1c(NC(=S)NC(=O)c2ccccc2)sc2c1CCCC2`, the inhibition (at 20 µM) is 0.9% (inactive).
On the same count and under the same terms, the same measure for `COc1ccccc1NC(=O)c1ccc(-c2nn(C)c(=O)c3ccccc23)cc1`: 0.7% (inactive); for `O=C(NCc1ccccc1Cl)NCc1ccccc1Cl`: 1% (inactive); for `CCOC(=O)N1CCN(c2cc(NCCC(=O)O)c3c4c(onc24)-c2ccccc2C3=O)CC1`: 18% (inactive).
For `COc1ccc(O)c(C(=O)c2cnc3nc4ccccc4n3c2)c1`, where the note is “at 20 µM”, the inhibition is 28.4% (inactive).
Regarding `CC1C/C(=C/c2cccs2)C(=O)/C(=C/c2cccs2)C1` (centres undefined), the inhibition (at 20 µM) is 68.1% (active).
Still for that read-out and setting: the same measure for `COc1ccc2c(ccc[n+]2CC(=O)c2ccccc2)c1`: 1.3% (inactive).
As for `O=C(OCc1cncs1)c1cccs1`, the inhibition (at 20 µM) is 0% (inactive).
On the same count and under the same terms, the same measure for `Cc1ccc(-c2csc(NCCn3c(C(F)(F)F)nc4ccccc43)n2)cc1`: 1.7% (inactive).
Regarding `Cc1ccc(N=C2NC(=O)/C(=C\c3ccco3)S2)cc1`, the inhibition (at 20 µM) is 57.5% (active).
The same measure, in the same setting: the same measure for `Cc1ccccc1NC(=O)CN1C(=O)S/C(=C\c2ccc(-c3cccc(C(=O)O)c3C)o2)C1=O`: 32% (inactive); for `CCCN1CCN(c2nc(-c3cccs3)nc3ccccc23)CC1`: 0.8% (inactive); for `N#CCCN(/N=C/c1cccnc1)C1=NS(=O)(=O)c2ccccc21`: -1.4% (inactive).
Consider `COc1ccccc1CNC(=O)C1CC(c2ccccc2C(F)(F)F)=NO1` (centres undefined), for which the inhibition (at 20 µM) was 0.6% (inactive).
Still for that read-out and setting: the same measure for `O=C1NC(=Nc2ccc3ccccc3c2)S/C1=C/c1ccco1`: 54.8% (active); for `CCN(c1ccccc1)S(=O)(=O)c1ccc(OCC(=O)Nc2cc(C)on2)cc1`: -4% (inactive).
On the same count and under the same terms, the figure for `COC(=O)c1cc(OC)c(OC)cc1NC(=O)c1csc(C)c1` is -1.1% (inactive); for `O=C(OC1CCCCC1)c1ccc2c(c1)C1C=CCC1C(C(=O)O)N2` (centres undefined) it is 56.1% (active).
For the compound `CC(C)NC(=O)/C(C#N)=C\c1ccc(N(C)C)c(Br)c1`, under “at 20 µM”, the inhibition is 0.3% (inactive).
As to `O=C(Nc1nnc(CCc2ccccc2)s1)c1ccc(F)cc1`, the inhibition (at 20 µM) is 1.8% (inactive).
Regarding `CSc1nc(-c2ccc(C)cc2)[nH]c1S(=O)(=O)c1ccccc1`, the inhibition (at 20 µM) is -0.2% (inactive).
The same measure, in the same setting: the same measure for `O=C(O)c1cc(C(=O)O)cc(-c2ccc(/C=c3/sc4nc5ccccc5n4c3=O)o2)c1`: 63.3% (active); for `CCCN1C(=O)/C(=C/c2ccco2)SC1=Nc1ccc(OC)cc1`: 13.2% (inactive); for `Cc1occc1-c1nnc(SCC(=O)N2CCN(c3ccccc3F)CC2)n1C`: 0.2% (inactive).
In the case of `O=C(NC1CCCCC1)Oc1cc2oc(=O)sc2cc1Br`, for the setting “at 20 µM”, the inhibition was -1.5% (inactive).
Still for that read-out and setting: the figure for `COc1ccc(OC)c(/C=C2\N=C(c3ccccc3)OC2=O)c1` is 60.8% (active); for `Cc1cc(-c2csc(NC(=O)c3ccc(C#N)cc3)n2)c(C)n1Cc1ccco1` it is 56.1% (active).
As for `C/C(CC(=O)Nc1ccc(Cl)c(C(F)(F)F)c1)=N\NC(=O)c1cccc(O)c1`, the inhibition (at 20 µM) is 4.2% (inactive).
Still for that read-out and setting: the same measure for `CCOC(=O)c1c(C)n(C)c2c(C)cc(O)c(OC(=O)CC)c12`: 1.5% (inactive).
Turning to `O=C(O)C1Nc2c(O)cc(Cl)c([N+](=O)[O-])c2C2C=CCC12` (centres undefined), the inhibition is, setting by setting: (at 20 µM) 66.8% (inactive); (measured here: repeat confirmation average inhibition, at 18.6 µM) 41%.
For `CC1(C)CC(=O)C2=C(C1)N(c1ccc(F)cc1)C(=O)C2(NC(=O)c1ccccc1)C(F)(F)F` (centres undefined), the inhibition (at 20 µM) was -0.9% (inactive).
The same measure, in the same setting: the same measure for `COc1ccc(/C=C2\N=C(c3ccc(C)cc3)OC2=O)cc1`: 1.1% (inactive).
In the case of `O=C(/C=C/c1ccccc1)Nc1cccnc1Cl`, the inhibition (at 20 µM) is -1.1% (inactive).
For the compound `C=CCN=C1S/C(=C\c2ccc(N(C)C)cc2)C(=O)N1CC=C`, where the note is “at 20 µM”, the inhibition was 2.1% (inactive).
For `CCCOc1cccc(C(=O)N/N=C/c2ccoc2)c1`, for the setting “at 20 µM”, the inhibition was 0.4% (inactive).
The same measure, in the same setting: the same measure for `O=C(Nc1cccc2ncccc12)c1ccc(F)cc1`: 2.1% (inactive); for `CCCCN1C(=O)/C(=C/C=C2\N(C)c3ccccc3C2(C)C)SC1=S`: -0.3% (inactive); for `Cn1c(=O)c2cc(S(=O)(=O)NCCC(=O)NC3CCCCCC3)ccc2n(C)c1=O`: -0.8% (inactive).
In the case of `Cc1ccc(C(=O)/C=C/c2ccc(-c3ccccc3[N+](=O)[O-])o2)cc1`, the inhibition (at 20 µM) is 35.4% (inactive).
Take `Cc1cccc(CN2CCN(c3nc4nonc4nc3NC3CC3)CC2)c1`: the inhibition (at 20 µM) was 6.4% (inactive).

Source of the values: PubChem BioAssay AID1986 (Sanford-Burnham Center for Chemical Genomics, 2009).
